# From article PMC5540273 (PLoS ONE, 2017)
# Like-named read-outs stand apart in the source and are kept apart here.
# Tests used:
# ERK1 = tested on: T1, ERK1; settings: concentration: 1 μM, replicates: in singlicate; n = 1
# T1 construct: gene MAPK3
# ERK2 = tested on: T2, ERK2; settings: concentration: 1 μM, replicates: in singlicate; n = 1
# T2 construct: gene MAPK1
# ERK3 = tested on: T3, ERK3; settings: concentration: 1 μM, replicates: in singlicate; n = 1
# T3 construct: gene MAPK6
# ERK4 = tested on: T4, ERK4; settings: concentration: 1 μM, replicates: in singlicate; n = 1
# T4 construct: gene MAPK4
# ERK5 = tested on: T5, ERK5; settings: concentration: 1 μM, replicates: in singlicate; n = 1
# T5 construct: gene MAPK7
# ERK8 = tested on: T6, ERK8; settings: concentration: 1 μM, replicates: in singlicate; n = 1
# T6 construct: gene MAPK15
# ERN1 = settings: concentration: 1 μM, replicates: in singlicate; n = 1
# FAK = tested on: T7, FAK; settings: n = 1
# T7 construct: gene PTK2
# FER = settings: concentration: 1 μM, replicates: in singlicate; n = 1
# FES = settings: concentration: 1 μM, replicates: in singlicate; n = 1
# FGFR1 = settings: concentration: 1 μM, replicates: in singlicate; n = 1
# FGFR2 = settings: concentration: 1 μM, replicates: in singlicate; n = 1
# FGFR3 = settings: concentration: 1 μM, replicates: in singlicate; n = 1
# FGFR4 = settings: concentration: 1 μM, replicates: in singlicate; n = 1
# FGR = settings: concentration: 1 μM, replicates: in singlicate; n = 1
# FLT1 = settings: concentration: 1 μM, replicates: in singlicate; n = 1
# FLT3-autoinhibited = settings: concentration: 1 μM, replicates: in singlicate; n = 1
# FLT3 = settings: concentration: 1 μM, replicates: in singlicate; n = 1
# FLT4 = settings: concentration: 1 μM, replicates: in singlicate; n = 1
# FRK = settings: concentration: 1 μM, replicates: in singlicate; n = 1
# [1] = concentration: 1 μM, replicates: in singlicate
# 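Note: KINOMEscan kinase panel screen.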
compound,measurement,setting,value
CN(c1ccc(NC(=O)Nc2cccc(Cl)c2)cc1)c1ccnc(N)n1.Cl [GW830707],%Inh,ERK1,0%
same,%Inh,ERK2,12%
same,%Inh,ERK3,0%
same,%Inh,ERK4,0%
same,%Inh,ERK5,0%
same,%Inh,ERK8,6%
same,%Inh,ERN1,32%
same,%Inh,FAK; [1],15%
same,%Inh,FER,9%
same,%Inh,FES,19%
same,%Inh,FGFR1,9%
same,%Inh,FGFR2,0%
same,%Inh,FGFR3,0%
same,%Inh,FGFR4,7%
same,%Inh,FGR,4%
same,%Inh,FLT1,97.1%
same,%Inh,FLT3-autoinhibited,56%
same,%Inh,FLT3,97.6%
same,%Inh,FLT4,60%
same,%Inh,FRK,49%
O=C(O)C(F)(F)F.O=c1[nH]ccc2nc(N[C@@H]3CCNC3)nc(Nc3cc(Cl)cc(Cl)c3)c12 [GSK2188764],%Inh,ERK1,41%
same,%Inh,ERK2,51%
same,%Inh,ERK3,6%
same,%Inh,ERK4,37%
same,%Inh,ERK5,41%
same,%Inh,ERK8,15%
same,%Inh,ERN1,28%
same,%Inh,FAK; [1],41%
same,%Inh,FER,55%
same,%Inh,FES,0%
same,%Inh,FGFR1,0%
same,%Inh,FGFR2,0%
same,%Inh,FGFR3,25%
same,%Inh,FGFR4,27%
same,%Inh,FGR,44%
same,%Inh,FLT1,0%
same,%Inh,FLT3-autoinhibited,67%
same,%Inh,FLT3,23%
same,%Inh,FLT4,9%
same,%Inh,FRK,4%
N#Cc1cnc2cc(-c3cnc(CNCCN4CCOCC4)s3)ccc2c1Nc1ccc(Oc2ccccc2)cc1 [GW664114],%Inh,ERK1,0%
same,%Inh,ERK2,0%
same,%Inh,ERK3,0%
same,%Inh,ERK4,48%
same,%Inh,ERK5,0%
same,%Inh,ERK8,0%
same,%Inh,ERN1,21%
same,%Inh,FAK; [1],0%
same,%Inh,FER,82%
same,%Inh,FES,94.9%
same,%Inh,FGFR1,0%
same,%Inh,FGFR2,0%
same,%Inh,FGFR3,2%
same,%Inh,FGFR4,0%
same,%Inh,FGR,96.7%
same,%Inh,FLT1,53%
same,%Inh,FLT3-autoinhibited,7%
same,%Inh,FLT3,70%
same,%Inh,FLT4,22%
same,%Inh,FRK,17%
COC(=O)Nc1nc2ccc(Oc3ccc(CC(=O)Nc4cc(C(F)(F)F)ccc4F)cc3)cc2[nH]1 [GW680903],%Inh,ERK1,0%
same,%Inh,ERK2,0%
same,%Inh,ERK3,0%
same,%Inh,ERK4,7%
same,%Inh,ERK5,0%
same,%Inh,ERK8,0%
same,%Inh,ERN1,0%
same,%Inh,FAK; [1],0%
same,%Inh,FER,0%
same,%Inh,FES,0%
same,%Inh,FGFR1,0%
same,%Inh,FGFR2,6%
same,%Inh,FGFR3,8%
same,%Inh,FGFR4,4%
same,%Inh,FGR,10%
same,%Inh,FLT1,93%
same,%Inh,FLT3-autoinhibited,20%
same,%Inh,FLT3,99.3%
same,%Inh,FLT4,72%
same,%Inh,FRK,19%
COC(=O)Nc1nc2ccc(Oc3ccc(NC(=O)Nc4cc(C(F)(F)F)ccc4F)cc3)cc2[nH]1.Cl [GW654607],%Inh,ERK1,0%
same,%Inh,ERK2,6%
same,%Inh,ERK3,16%
same,%Inh,ERK4,0%
same,%Inh,ERK5,0%
same,%Inh,ERK8,97.6%
same,%Inh,ERN1,10%
same,%Inh,FAK; [1],0%
same,%Inh,FER,0%
same,%Inh,FES,0%
same,%Inh,FGFR1,26%
same,%Inh,FGFR2,63%
same,%Inh,FGFR3,11%
same,%Inh,FGFR4,17%
same,%Inh,FGR,12%
same,%Inh,FLT1,99.6%
same,%Inh,FLT3-autoinhibited,27%
same,%Inh,FLT3,99%
same,%Inh,FLT4,99.9%
same,%Inh,FRK,94.7%
Cl.O=C(Nc1ccc(Oc2ccc3[nH]c(NC(=O)c4ccco4)nc3c2)cc1)Nc1cc(C(F)(F)F)ccc1F [GW683134],%Inh,ERK1,0%
same,%Inh,ERK2,0%
same,%Inh,ERK3,0%
same,%Inh,ERK4,14%
same,%Inh,ERK5,0%
same,%Inh,ERK8,82%
same,%Inh,ERN1,0%
same,%Inh,FAK; [1],0%
same,%Inh,FER,0%
same,%Inh,FES,0%
same,%Inh,FGFR1,40%
same,%Inh,FGFR2,77%
same,%Inh,FGFR3,36%
same,%Inh,FGFR4,12%
same,%Inh,FGR,24%
same,%Inh,FLT1,98.5%
same,%Inh,FLT3-autoinhibited,25%
same,%Inh,FLT3,99.4%
same,%Inh,FLT4,99.9%
same,%Inh,FRK,77%
CCn1c(-c2nonc2N)nc2c(-c3ccccc3)ncc(OCCCN)c21.O=C(O)C(F)(F)F.O=C(O)C(F)(F)F [GSK260205],%Inh,ERK1,0%
same,%Inh,ERK2,0%
same,%Inh,ERK3,0%
same,%Inh,ERK4,0%
same,%Inh,ERK5,0%
same,%Inh,ERK8,0%
same,%Inh,ERN1,11%
same,%Inh,FAK; [1],0%
same,%Inh,FER,10%
same,%Inh,FES,0%
same,%Inh,FGFR1,30%
same,%Inh,FGFR2,0%
same,%Inh,FGFR3,0%
same,%Inh,FGFR4,0%
same,%Inh,FGR,38%
same,%Inh,FLT1,37%
same,%Inh,FLT3-autoinhibited,0%
same,%Inh,FLT3,12%
same,%Inh,FLT4,43%
same,%Inh,FRK,5%
CS(=O)(=O)c1cccc(CNc2nc(Nc3ccc4c(c3)CCC(=O)N4)ncc2C(F)(F)F)c1,%Inh,ERK1,0%
same,%Inh,ERK2,17%
same,%Inh,ERK3,0%
same,%Inh,ERK4,0%
same,%Inh,ERK5,15%
same,%Inh,ERK8,90%
same,%Inh,ERN1,0%
same,%Inh,FAK; 1 µM,100%
same,%Inh,FER,0%
same,%Inh,FES,12%
same,%Inh,FGFR1,63%
same,%Inh,FGFR2,65%
same,%Inh,FGFR3,36%
same,%Inh,FGFR4,32%
same,%Inh,FGR,0%
same,%Inh,FLT1,77%
same,%Inh,FLT3-autoinhibited,54%
same,%Inh,FLT3,99%
same,%Inh,FLT4,89%
same,%Inh,FRK,0%
Nc1ncnc2scc(-c3ccc(NC(=O)Cc4cc(F)ccc4F)cc3)c12.O=C(O)C(F)(F)F [SB-731254-M],%Inh,ERK1,0%
same,%Inh,ERK2,0%
same,%Inh,ERK3,0%
same,%Inh,ERK4,11%
same,%Inh,ERK5,28%
same,%Inh,ERK8,0%
same,%Inh,ERN1,34%
same,%Inh,FAK; [1],4%
same,%Inh,FER,4%
same,%Inh,FES,0%
same,%Inh,FGFR1,28%
same,%Inh,FGFR2,100%
same,%Inh,FGFR3,0%
same,%Inh,FGFR4,9%
same,%Inh,FGR,23%
same,%Inh,FLT1,90.7%
same,%Inh,FLT3-autoinhibited,89%
same,%Inh,FLT3,94.1%
same,%Inh,FLT4,61%
same,%Inh,FRK,0%
